PfHsp90 set2 – growth inhibition of yeast expressing Plasmodium Hsp90. inhibition, % at 9.4 µM. 310,000 compounds, 0.32% hits. S. cerevisiae expressing PfHsp90, BacTiter-Glo ATP, 48 h; yeast lacking PDR1 and PDR3 efflux regulators;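 active means every replicate shows inhibition above about 80%, whatever the replicate mean, limit read from the data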;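 further: 0% = DMSO neutral controls and 100% = 20 µM radicicol positive controls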
tim10-1 inh – inhibits growth of tim10-1 mutant yeast; AID 463190; 330,000 compounds, 2.2% hits; inhibition, % at 20 µM; S. cerevisiae tim10-1 ts strain growth, BacTiter-Glo, 24 h;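 active means inhibition of at least 40%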;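 further: mutant grown at 25 °C; 0% = DMSO wells with yeast and 100% = wells holding no yeast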
tim23-1 inh – growth inhibitors of tim23-1 mutant yeast. AID 463212. inhibition, % at 20 µM. S. cerevisiae tim23-1 growth, BacTiter-Glo luminescence, 24 h. 330,000 compounds, 1.3% hits;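 active means growth inhibition of the mutant yeast at or above 50%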;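 further: temperature-sensitive mutant grown at 25 °C; plate controls were DMSO-treated mutant yeast for no effect and medium wells lacking yeast for full effect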
TIM10 inh – growth inhibitors of TIM10 yeast strain. S. cerevisiae TIM10 strain growth, BacTiter-Glo luminescence, 24 h. inhibition, % at 10 µM. 330,000 compounds, 1.4% hits;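 active means inhibition of 40% or more at the single tested concentration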;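 further: wild-type TIM10 isogenic control strain grown at permissive 25 °C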
Beta2AR agonist – agonists of human beta-2 adrenergic receptor inducing internalization. P07550. Am2.2-beta2AR cells, FAP receptor internalization, flow cytometry. response, % (concentration not given with the values). 340,000 compounds, 0.43% hits;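 active means response above a set limit, near 3 SD of response in nonfluorescent compounds, cut at about 42% in these data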
Target sequence (P07550 whole entry, looked up): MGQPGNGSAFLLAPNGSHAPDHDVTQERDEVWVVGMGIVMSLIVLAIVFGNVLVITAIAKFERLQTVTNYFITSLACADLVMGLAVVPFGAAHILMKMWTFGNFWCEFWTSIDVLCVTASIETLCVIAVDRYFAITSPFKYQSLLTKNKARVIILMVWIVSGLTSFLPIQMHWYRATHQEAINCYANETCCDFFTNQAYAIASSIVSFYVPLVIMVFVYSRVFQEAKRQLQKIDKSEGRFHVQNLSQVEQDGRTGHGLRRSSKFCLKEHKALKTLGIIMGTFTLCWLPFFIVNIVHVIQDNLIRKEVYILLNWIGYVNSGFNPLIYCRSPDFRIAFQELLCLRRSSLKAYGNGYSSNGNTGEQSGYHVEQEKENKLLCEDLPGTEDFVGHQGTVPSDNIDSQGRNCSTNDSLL
tim10-1 conf – tim10-1 yeast growth inhibition, confirmed | shares compounds with tim10-1 inh | S. cerevisiae tim10-1 ts strain growth, BacTiter-Glo, 24 h | inhibition, % at 20 µM | 7,400 compounds, 56% hits;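 active means inhibition of yeast growth at or above a set limit in either of two repeat tests at 20 µM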;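 further: tim10-1 mutant grown at permissive 25 °C to find synthetic lethal compounds; 0% = DMSO yeast wells and 100% = medium wells without yeast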
TIM10 conf – TIM10 yeast growth inhibition, confirmed | 4,600 compounds, 63% hits | inhibition, % at 10 µM | shares compounds with TIM10 inh | S. cerevisiae tim10 strain growth, BacTiter-Glo luminescence, 24 h;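 active means inhibition of yeast growth at or above a set limit in either of two replicates at 10 µM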;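 further: this counterscreen used the strain with wild-type TIM10; 0% = yeast with DMSO and 100% = medium wells lacking yeast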
tim23-1 conf – confirmation of tim23-1 mutant yeast growth inhibitors | 4,400 compounds, 83% hits | AID 463218 | shares compounds with tim23-1 inh | S. cerevisiae tim23-1 growth, BacTiter-Glo luminescence, 24 h | inhibition, % at 20 µM;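 active means inhibition above about 39% in either of two replicate wells at 20 µM, limit read from the data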;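 further: temperature-sensitive tim23-1 mutant grown at 25 °C; 0% = DMSO wells with yeast and 100% = medium wells without yeast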
Active calls of the source: *. Only some compounds are listed: those with a hit (about 3.8% of all), similar ones and a draw of the others.

For COc1ccc(-c2noc(CN(C)C(=O)c3ccoc3C)n2)cc1 the results were PfHsp90 set2 6, tim10-1 inh -28, tim23-1 inh -8, TIM10 inh -24 and Beta2AR agonist 7.
`Cc1sc2nc(SCC(=O)NCc3ccco3)n(C)c(=O)c2c1C` gave PfHsp90 set2 -7, tim10-1 inh 20, tim23-1 inh 24, TIM10 inh 9 and Beta2AR agonist 7.
Screening O=C(N/C(=C\c1cn(-c2ccccc2)nc1-c1ccccc1)C(=O)N1CCOCC1)c1ccccc1 returned tim10-1 inh 15, tim23-1 inh -15 and TIM10 inh -17.
`CSCCC(NC(=O)c1ccc([N+](=O)[O-])cc1Cl)C(=O)OC(C)C(=O)NCc1ccco1` (stereo unspecified) gave PfHsp90 set2 15, tim10-1 inh 14, tim23-1 inh 5, TIM10 inh -1 and Beta2AR agonist 16.
COc1cc(/C=C(\C#N)C(=O)c2ccc(O)c(O)c2)cc(I)c1O was read as PfHsp90 set2 0, tim10-1 inh 17, tim23-1 inh 18, TIM10 inh 2 and Beta2AR agonist -244.
For CCCN(Cc1nc2cc(Cl)ccc2c(=O)[nH]1)C(=O)c1ccc(S(=O)(=O)N2CCCC2)cc1 the results were PfHsp90 set2 6, tim10-1 inh 7, tim23-1 inh 4, TIM10 inh -6 and Beta2AR agonist 3.
Screening N#C/C(=C\c1cc2ccccc2nc1N1CCOCC1)C(=O)Nc1ccc(N2CCOCC2)cc1 returned PfHsp90 set2 10, tim10-1 inh 8, tim23-1 inh 29, TIM10 inh 18 and Beta2AR agonist 20.
Screening Cc1cc(-c2ccc(N=Nc3c(S(=O)(=O)O)cc4cc(S(=O)(=O)O)cc(N)c4c3O)c(C)c2)ccc1N=Nc1c(S(=O)(=O)O)cc2cc(S(=O)(=O)O)cc(N)c2c1O returned tim10-1 inh 65*, tim23-1 inh 72*, TIM10 inh 55*, tim10-1 conf 66*, TIM10 conf 47* and tim23-1 conf 77*.
For Cc1ccc(-c2nnc(N3CCN(C(=O)c4cccs4)CC3)c3ccccc23)cc1 the results were PfHsp90 set2 -6, tim10-1 inh 55*, tim23-1 inh 69*, TIM10 inh 30, Beta2AR agonist 17, tim10-1 conf 50* and tim23-1 conf 59*.
CCN1C=C(C(=O)c2ccccc2)C(=O)CC1 was read as PfHsp90 set2 -19 and Beta2AR agonist -3.
`CC(C)(C)c1nn(-c2ccccc2)c2[nH]c(=O)c(CNc3ccc4c(c3)OCCO4)cc12` gave PfHsp90 set2 121*, tim10-1 inh 68*, tim23-1 inh 83*, TIM10 inh 56*, Beta2AR agonist -21, tim10-1 conf 65*, TIM10 conf 44* and tim23-1 conf 83*.
Cc1cccc(/C(N)=N/OC(=O)c2ccc3c(c2)OCO3)c1 was read as PfHsp90 set2 20, tim10-1 inh 75*, tim23-1 inh 88*, TIM10 inh 83*, Beta2AR agonist 2, tim10-1 conf 66*, TIM10 conf -6 and tim23-1 conf 85*.
`CN(C)c1ccc(/C=C(/C(=O)c2ccc(Cl)cc2Cl)n2cncn2)cc1` gave PfHsp90 set2 -8, tim10-1 inh 53*, tim23-1 inh 54*, TIM10 inh 51*, Beta2AR agonist -1, tim10-1 conf 41*, TIM10 conf -26 and tim23-1 conf 56*.
For CC1(C)COC(/C=C/c2cccc([N+](=O)[O-])c2)=N1 the results were PfHsp90 set2 1, tim10-1 inh 60*, tim23-1 inh 59*, TIM10 inh 47*, Beta2AR agonist 17, tim10-1 conf 43*, TIM10 conf 46* and tim23-1 conf 40*.
`Cc1ccc(C2(C)NC(=O)N(CC(=O)Nc3ccc(Cl)c(S(=O)(=O)N4CCCCC4)c3)C2=O)cc1` (stereo unspecified) gave PfHsp90 set2 -11, tim10-1 inh -6, tim23-1 inh 4, TIM10 inh -6 and Beta2AR agonist 6.
For CCC1=NN2C(=N)/C(=C\c3cccn3-c3ccc(Br)cc3)C(=O)N=C2S1 the results were PfHsp90 set2 -5 and Beta2AR agonist -15.
CCCCc1ccc(/C=C2\C(=O)c3ccccc3C(O)=C2C(=O)OCC)cc1 was read as tim10-1 inh 64*, tim23-1 inh 50*, TIM10 inh 47*, tim10-1 conf 55*, TIM10 conf 47* and tim23-1 conf 59*.

Bioassay records from PubChem BioAssay.
